Experimental data from PubChem BioAssay (NCI).
The panel holds about 79,000 compounds, 15% with a hit somewhere; the sample as a whole holds those more often. The source made the active and inactive calls. Cut-off read from the data, not from the text of the source: active = growth inhibition above about 70%; inactive = the rest.

Assays:
[1] = NCI Yeast Anticancer Drug Screen. Data for the rad50 strain (AID 155);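 note: 0% = growth of vehicle-only cultures of the same strain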; conditions: S. cerevisiae rad50 strain growth inhibition; at 50.0 µM; hits give high values
How it was run: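 Inhibition values express reduced yeast growth in compound-treated cultures relative to vehicle-treated controls.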

[2] = NCI Yeast Anticancer Drug Screen. Data for the mec2-1 strain (AID 157); conditions: S. cerevisiae mec2-1 strain, at 50.0 µM, hits give high values
How it was run: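 Test agents were screened against the mec2-1 yeast strain, with defined DNA repair or cell cycle alteration. Growth was scored as inhibition against vehicle-only controls.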

[3] = NCI Yeast Anticancer Drug Screen. Data for the sgs1 mgt1 strain (AID 161);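 note: 0% = growth of cultures given vehicle only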; conditions: S. cerevisiae sgs1 mgt1 strain, at 50.0 µM, hits give high values
How it was run: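 Read-out: growth inhibition vs vehicle controls. Cells: mutant yeast strain deficient in DNA damage repair.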

[4] = NCI Yeast Anticancer Drug Screen. Data for the cln2 rad14 strain (AID 165);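 note: 0% = growth equal to vehicle treated cultures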; conditions: S. cerevisiae cln2 rad14 strain, at 50.0 µM, hits give high values
How it was run: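 Growth of compound-exposed yeast (cln2 rad14 genotype) measured and expressed as inhibition relative to vehicle.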

[5] = NCI Yeast Anticancer Drug Screen. Data for the bub3 strain (AID 167); conditions: S. cerevisiae bub3 mutant strain, at 50.0 µM, hits give high values
How it was run: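 Steps: expose the mutant yeast strain to compound; grow alongside vehicle-treated cultures; measure growth; express inhibition against the vehicle cultures.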

[6] = NCI Yeast Anticancer Drug Screen. Data for the mlh1 rad18 strain (AID 175); conditions: S. cerevisiae mlh1 rad18 strain growth inhibition; at 50.0 µM; hits give high values
How it was run: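 In this whole-cell yeast screen, a strain with altered DNA damage repair is challenged with compound, and its growth is measured against matched vehicle-treated controls.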

Measured: growth inhibition

CN1CC(C(N)=O)=CC(C(N)=O)C1 (stereo not given)
inactive: [1] -5.25% | [2] -9.2% | [3] -8.15% | [4] -0.6% | [5] 9.25% | [6] 7.5%

N=C(N)N1CCc2ccccc2C1
inactive: [1] -5.55% | [2] 7.3% | [3] -2% | [4] -3.35% | [5] -28.9% | [6] 2.65%

CCC(CC)COC(=O)CC(CC(=O)OCC(CC)CC)C(=O)OCC(CC)CC
inactive: [1] -12.3% | [2] -4.85% | [3] 9.35% | [4] -20.1% | [5] 1.1% | [6] 24.6%

CC1(C)CC(=O)NC1=O
inactive: [1] 30.8% | [2] 2% | [3] 8.55% | [4] -0.2% | [5] -19% | [6] 9.3%

CN(C)c1ccc(N=Nc2cc3c4ccccc4ccc3c3ccccc23)cc1
inactive: [1] 15.1% | [2] -10.2% | [3] 23.1% | [4] 1.6% | [5] 9.45% | [6] 23.3%

CCCc1nc(NC#N)nc(C(=O)NC23CC4CC(CC(C4)C2)C3)c1C
inactive: [1] -8.2% | [2] -13.2% | [3] 7.4% | [4] 8.4% | [5] -7.2% | [6] -9.35%

CC1(CCOCc2ccccc2)NC(=O)N(CCC#N)C1=O (stereo not given)
inactive: [1] 6.9% | [2] -9.65% | [3] -4.6% | [4] -10.2% | [5] 2.55% | [6] 12.6%

Cc1cc(NC(=O)NC(=O)c2ccccc2N(C)C)ccc1Oc1ncc(Br)cn1
inactive: [1] -14.6% | [2] -13.8% | [3] -13.3% | [4] 12.2% | [5] -3.4% | [6] -4.45%

CCOc1c(F)ccc(F)c1-c1c(F)ccc(F)c1OCC
inactive: [1] -7.5% | [2] -0.3% | [3] 5.65% | [4] 2.4% | [5] 3.3% | [6] -5.2%

CC1NC(C)c2ccc3ccccc3c2O1 (stereo not given)
inactive: [1] -4.85% | [2] -12.7% | [3] -25.1% | [4] -9.35% | [5] -11.2% | [6] -6.15%

Brc1cc2c(cc1CC1CCCCO1)OCO2 (stereo not given)
inactive: [1] -6.5% | [2] -17.1% | [3] 1.4% | [4] -61.9% | [5] -4.9% | [6] 0.85%

CN(C)CCNC(=O)c1ccc(C(=O)NCCN(C)C)c2c(C(=O)NCCN(C)C)ccc(C(=O)NCCN(C)C)c12
inactive: [1] 19.1% | [2] 41.3% | [3] 37.2% | [4] 54.7% | [5] 4.5% | [6] 8.5%

COc1ccccc1C1CCCCC1SCC(=O)O (stereo not given)
inactive: [1] 19.4% | [2] 11.7% | [3] 2.05% | [4] 9.35% | [5] 6.75% | [6] -18.4%

CCOc1ccccc1NC(=S)NC1CCCCC1
inactive: [1] -8.65% | [2] -9.3% | [3] 3.7% | [4] -17.2% | [5] 25.1% | [6] -6.3%

CCNc1nc2c(=O)n(C)c(=O)n(C)c2s1
inactive: [1] -31% | [2] -26.2% | [3] -4.05% | [4] -6.2% | [5] -10.6% | [6] -5.65%

COc1ccc(C(C)=O)c(O)c1OC
inactive: [1] -3.3% | [2] 4.7% | [3] 9.1% | [4] -3.35% | [5] -3.1% | [6] 3%

Nc1ccc(Cl)c(S(=O)(=O)O)c1
inactive: [1] 21.7% | [2] -4.35% | [3] 7.05% | [4] 8.4% | [5] 10.4% | [6] 17.1%

COc1ccccc1NC(N)=S
inactive: [1] -9.1% | [2] -8.5% | [3] 5.65% | [4] 3.25% | [5] -4% | [6] -26.9%

O=c1[nH]c2ccccc2nc1/C=C(\O)c1ccc([N+](=O)[O-])cc1
inactive: [1] 1.55% | [2] -10.6% | [3] -21.6% | [4] 25.7% | [5] -22.4% | [6] 1.6%

Cc1ccc(NC(=S)N2CCCC2)cc1
inactive: [1] 5.9% | [2] -12.9% | [3] -18.8% | [4] -94.2% | [5] -13.4% | [6] -0.7%

Cc1c(C(=O)CSc2nc3ccccc3c(=O)n2-c2ccccc2)c(=O)n(-c2ccccc2)n1C
inactive: [1] -9.1% | [2] 0.45% | [3] -18.1% | [4] 37.7% | [5] -11.3% | [6] -12.9%

c1ccc2c(c1)C1CCCCCC21N1CCOCC1 (stereo not given)
inactive: [1] 18% | [2] 1.05% | [3] -14.4% | [4] -5.45% | [5] -30.4% | [6] 7.6%

Cc1nc2cc(Cl)ccc2s1
inactive: [1] 30.5% | [2] 2.8% | [3] 22.1% | [4] 18.4% | [5] 30.3% | [6] 26.2%

CC(C)(C)NC(=O)c1cccc(C(N)=O)n1
inactive: [1] -10.4% | [2] -16.1% | [3] -11.8% | [4] -21.6% | [5] -4.25% | [6] -0.6%

Nc1ccc(C(=O)Nc2ccc3c(ccc4ccccc43)c2)cc1
inactive: [1] -5.8% | [2] 2.35% | [3] 13.8% | [4] 1.75% | [5] -12.9% | [6] 2.35%

O=C(O)COc1ccccc1F
inactive: [1] -27.9% | [2] 12.1% | [3] -14.4% | [4] -25.9% | [5] 3% | [6] -3.85%

CCOC(=O)C1CC(O)c2ccc(Cl)cc2N1 (stereo not given)
inactive: [1] 5.45% | [2] 10.2% | [3] 20.6% | [4] 16.1% | [5] 9.6% | [6] 6.15%

CCN(CC)Cc1cc2[nH]c3c4ccc(Cl)cc4ncc3c2cc1OC
inactive: [1] 23.8% | [2] 11.8% | [3] -6.15% | [4] -2.65% | [5] -45.5% | [6] -42.6%

COc1cc2c3c(c1)nc(C)n3C(=O)C(c1ccccc1)S2 (stereo not given)
inactive: [1] -17.6% | [2] -5.3% | [3] -26.3% | [4] 4.1% | [5] 21.6% | [6] -23.6%

COc1cc(C)cc2c(-c3c(OC(C)=O)cc(OC(C)=O)c4c3C[C@H](C)N(C(C)=O)[C@H]4C)cc(-c3cc(-c4c(OC(C)=O)cc(OC(C)=O)c5c4C[C@H](C)N(C(C)=O)[C@H]5C)c4cc(C)cc(OC)c4c3O)c(O)c12
inactive: [1] 41% | [2] 31.5% | [3] 34.5% | [4] 7.65% | [5] -44% | [6] 16.4%

CC(=O)Nc1ccc(OC(C)=O)cc1
inactive: [1] 14.4% | [2] -0.85% | [3] 3.55% | [4] 20.5% | [5] 2.7% | [6] 24.4%

COc1ccc(CN=CN/C(C#N)=C(\N)C#N)cc1OC
inactive: [1] -21.2% | [2] -49.8% | [3] -28.6% | [4] 6.55% | [5] 4.35% | [6] -23.6%

N#CCCNCCNCCC#N
inactive: [1] -30.8% | [2] -2.25% | [3] -18.1% | [4] -68.2% | [5] -26.1% | [6] -26.4%

C1=C(c2ccccc2)OC(c2ccccc2)=C(c2ccccc2)[P+]1(c1ccccc1)c1ccccc1
active: [1] 99.5% | [2] 99.7% | [3] 99.7% | [4] 99.7% | [5] 99.5% | [6] 99.5%

N/C(=C\C(=O)c1ccccc1)C(=O)c1ccccc1
inactive: [1] 5.7% | [2] 4.65% | [3] -15.5% | [4] -10.7% | [5] 0.65% | [6] -1.55%

O=C1CCC2CN(C(=O)c3ccccc3)CCC2C1 (stereo not given)
inactive: [1] 8.75% | [2] 7.7% | [3] 21.1% | [4] 3.1% | [5] 16.6% | [6] 22.2%

O=C1/C(=C/c2ccccc2)SC(=S)N1C1c2ccccc2Oc2ccccc21
inactive: [1] 35.4% | [2] 14.6% | [3] 53.8% | [4] 38.8% | [5] 5.25% | [6] 30.1%

CCOC(=O)C(=CN1CCCc2ccccc21)C(=O)OCC
inactive: [1] 5.05% | [2] -17.1% | [3] 13.6% | [4] -35% | [5] 5.4% | [6] -6.15%

Nc1ccc2ccccc2c1[N+](=O)[O-]
inactive: [1] 25.9% | [2] 10.1% | [3] 37.6% | [4] 17.5% | [5] 14.9% | [6] 39.3%

CN(C)CCNc1ncnc2nc(-c3ccc4ccccc4c3)[nH]c12
inactive: [1] -11% | [2] -20.9% | [3] 7.8% | [4] 11.6% | [5] 3.05% | [6] -18.6%
